# Measurements: PubChem BioAssay (EPA / NIEHS)
# Inconclusive results are not listed. Activity calls are given as the source filed them. How the source made its calls: active means hit-call score of the fitted dose curve at least 0.9, where 1 is the maximum; inconclusive means response in the unintended direction; inactive means score below 0.9.
# Legend:
# [1] = target: Protein deacetylase HDAC6 (Homo sapiens) (UniProt Q9UBN7); assay: NVS_ENZ_hHDAC6: NovaScreen (NVS) Enzymatic Assay for human Histone Deacetylase 6 (HDAC6) (AID 2283164)
# Outline: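 Concentration-response runs up to 50 uM followed a duplicate 25 uM single-point screen. Deacetylase activity of recombinant human HDAC6 read by fluorescence after 1 h, with mobility-shift separation of substrate and product; DMSO as baseline.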
# [2] = target: Mitogen-activated protein kinase 3 (Homo sapiens) (UniProt P27361); assay: NVS_ENZ_hMAPK3: NovaScreen (NVS) Enzymatic Assay for human Mitogen-Activated Protein Kinase 3 (MAPK 3) (AID 2283177)
# Mitogen-activated protein kinase 3 (Homo sapiens), sequence (P27361 whole entry, looked up): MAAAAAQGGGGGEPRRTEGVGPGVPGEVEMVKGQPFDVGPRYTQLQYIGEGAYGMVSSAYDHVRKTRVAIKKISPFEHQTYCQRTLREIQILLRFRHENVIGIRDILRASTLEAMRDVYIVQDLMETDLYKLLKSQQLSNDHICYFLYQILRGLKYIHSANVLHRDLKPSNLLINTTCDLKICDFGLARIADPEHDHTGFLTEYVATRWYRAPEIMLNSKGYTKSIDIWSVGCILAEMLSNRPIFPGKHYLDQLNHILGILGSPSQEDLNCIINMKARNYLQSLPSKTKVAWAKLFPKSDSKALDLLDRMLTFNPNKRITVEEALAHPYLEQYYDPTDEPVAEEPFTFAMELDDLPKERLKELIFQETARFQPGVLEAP
# Outline: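 Chemicals were first tested in duplicate at 25 uM, with hits re-run as concentration series (max 50 uM). Recombinant enzyme activity, measured 1 h post-dose in a cell-free format, was read by fluorescence/mobility shift relative to DMSO.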
# [3] = target: human Elastase, ELANE (gene 1991) (UniProt P08246); assay: NVS_ENZ_hElastase: NovaScreen (NVS) Enzymatic Assay for human Elastase (AID 2283153)
# human Elastase, ELANE (gene 1991), sequence (P08246 whole entry, looked up): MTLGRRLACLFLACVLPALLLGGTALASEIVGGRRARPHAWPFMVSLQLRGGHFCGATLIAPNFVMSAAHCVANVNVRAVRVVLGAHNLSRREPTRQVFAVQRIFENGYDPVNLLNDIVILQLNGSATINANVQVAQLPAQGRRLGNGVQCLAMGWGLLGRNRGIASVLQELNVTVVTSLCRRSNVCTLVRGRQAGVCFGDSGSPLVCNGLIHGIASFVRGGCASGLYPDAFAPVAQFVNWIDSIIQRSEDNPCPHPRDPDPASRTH
# Outline: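 Concentration-response to 50 uM max, run singly for chemicals passing a threshold (e.g., 30% inhibition) in a duplicate 25 uM single-point screen. Neutrophil-derived human elastase, absorbance read-out of enzyme activity at 1.5 h; DMSO baseline.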
# [4] = target: human Ephrin type-B Receptor 1 (EphB1), EPHB1 (gene 2047) (UniProt P54762); assay: NVS_ENZ_hEphB1: NovaScreen (NVS) Enzymatic Assay for human Ephrin type-B Receptor 1 (EphB1) (AID 2283154)
# human Ephrin type-B Receptor 1 (EphB1), EPHB1 (gene 2047), sequence (P54762 whole entry, looked up): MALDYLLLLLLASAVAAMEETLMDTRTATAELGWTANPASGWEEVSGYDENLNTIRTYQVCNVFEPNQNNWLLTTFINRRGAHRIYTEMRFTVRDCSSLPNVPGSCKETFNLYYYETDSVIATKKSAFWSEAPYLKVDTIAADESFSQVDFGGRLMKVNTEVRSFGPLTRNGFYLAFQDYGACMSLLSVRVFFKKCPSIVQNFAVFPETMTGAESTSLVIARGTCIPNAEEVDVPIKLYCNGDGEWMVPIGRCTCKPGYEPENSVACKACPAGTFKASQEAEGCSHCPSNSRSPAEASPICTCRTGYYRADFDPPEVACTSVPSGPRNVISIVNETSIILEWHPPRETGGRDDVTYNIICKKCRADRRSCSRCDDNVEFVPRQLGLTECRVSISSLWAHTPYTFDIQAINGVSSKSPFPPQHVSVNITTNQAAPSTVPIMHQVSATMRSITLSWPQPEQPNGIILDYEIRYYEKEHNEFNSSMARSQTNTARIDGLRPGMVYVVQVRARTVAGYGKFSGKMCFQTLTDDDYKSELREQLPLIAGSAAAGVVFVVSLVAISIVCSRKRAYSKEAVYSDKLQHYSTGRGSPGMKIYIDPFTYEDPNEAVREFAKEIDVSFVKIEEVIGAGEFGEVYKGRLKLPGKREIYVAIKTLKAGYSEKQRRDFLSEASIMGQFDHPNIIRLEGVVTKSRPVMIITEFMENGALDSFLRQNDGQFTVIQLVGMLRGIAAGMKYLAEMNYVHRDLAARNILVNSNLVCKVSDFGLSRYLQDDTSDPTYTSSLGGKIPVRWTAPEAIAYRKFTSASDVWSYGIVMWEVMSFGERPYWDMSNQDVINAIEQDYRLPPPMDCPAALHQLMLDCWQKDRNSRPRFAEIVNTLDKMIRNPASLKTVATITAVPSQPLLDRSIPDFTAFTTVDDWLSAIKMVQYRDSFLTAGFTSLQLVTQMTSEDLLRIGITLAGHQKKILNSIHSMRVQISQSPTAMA
# Outline: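 Recombinant EphB1 activity read by fluorescence after mobility-shift separation of product from substrate, 1 h post-dosing. Compounds screened in duplicate at 25 uM; inhibition scored as signal loss relative to DMSO.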
# [5] = target: human Esterase Plasma (ES), BCHE (gene 590) (UniProt P06276); assay: NVS_ENZ_hES: NovaScreen (NVS) Enzymatic Assay for human Esterase Plasma (ES) (AID 2283157)
# human Esterase Plasma (ES), BCHE (gene 590), sequence (P06276 whole entry, looked up): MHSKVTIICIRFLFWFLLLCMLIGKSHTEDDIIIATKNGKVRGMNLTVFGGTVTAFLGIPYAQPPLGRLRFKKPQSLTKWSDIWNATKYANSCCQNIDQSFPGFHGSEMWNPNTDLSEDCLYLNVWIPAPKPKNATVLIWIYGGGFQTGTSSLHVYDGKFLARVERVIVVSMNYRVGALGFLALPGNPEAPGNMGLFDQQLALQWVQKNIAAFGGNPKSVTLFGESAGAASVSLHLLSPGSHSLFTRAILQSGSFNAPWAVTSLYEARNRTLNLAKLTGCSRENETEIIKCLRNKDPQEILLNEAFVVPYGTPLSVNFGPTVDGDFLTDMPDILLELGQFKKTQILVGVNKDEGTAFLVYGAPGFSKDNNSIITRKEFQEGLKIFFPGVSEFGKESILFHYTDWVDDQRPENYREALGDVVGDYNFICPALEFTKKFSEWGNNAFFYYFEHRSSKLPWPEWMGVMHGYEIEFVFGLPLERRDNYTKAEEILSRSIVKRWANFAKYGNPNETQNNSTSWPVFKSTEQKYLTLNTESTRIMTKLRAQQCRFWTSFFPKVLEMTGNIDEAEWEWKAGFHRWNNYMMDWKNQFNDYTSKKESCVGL
# Outline: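 Primary single-concentration screen at 25 uM in duplicate, then concentration-response to a 50 uM top dose. Human plasma esterase activity detected colorimetrically after 0.25 h incubation, with DMSO as baseline.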
# [6] = target: human Ephrin type-A Receptor 1 (EphA1), EPHA1 (gene 2041) (UniProt P21709); assay: NVS_ENZ_hEphA1: NovaScreen (NVS) Enzymatic Assay for human Ephrin type-A Receptor 1 (EphA1) (AID 2283158);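 further: activity is signal loss versus DMSO meaning EphA1 kinase inhibition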
# human Ephrin type-A Receptor 1 (EphA1), EPHA1 (gene 2041), sequence (P21709 whole entry, looked up): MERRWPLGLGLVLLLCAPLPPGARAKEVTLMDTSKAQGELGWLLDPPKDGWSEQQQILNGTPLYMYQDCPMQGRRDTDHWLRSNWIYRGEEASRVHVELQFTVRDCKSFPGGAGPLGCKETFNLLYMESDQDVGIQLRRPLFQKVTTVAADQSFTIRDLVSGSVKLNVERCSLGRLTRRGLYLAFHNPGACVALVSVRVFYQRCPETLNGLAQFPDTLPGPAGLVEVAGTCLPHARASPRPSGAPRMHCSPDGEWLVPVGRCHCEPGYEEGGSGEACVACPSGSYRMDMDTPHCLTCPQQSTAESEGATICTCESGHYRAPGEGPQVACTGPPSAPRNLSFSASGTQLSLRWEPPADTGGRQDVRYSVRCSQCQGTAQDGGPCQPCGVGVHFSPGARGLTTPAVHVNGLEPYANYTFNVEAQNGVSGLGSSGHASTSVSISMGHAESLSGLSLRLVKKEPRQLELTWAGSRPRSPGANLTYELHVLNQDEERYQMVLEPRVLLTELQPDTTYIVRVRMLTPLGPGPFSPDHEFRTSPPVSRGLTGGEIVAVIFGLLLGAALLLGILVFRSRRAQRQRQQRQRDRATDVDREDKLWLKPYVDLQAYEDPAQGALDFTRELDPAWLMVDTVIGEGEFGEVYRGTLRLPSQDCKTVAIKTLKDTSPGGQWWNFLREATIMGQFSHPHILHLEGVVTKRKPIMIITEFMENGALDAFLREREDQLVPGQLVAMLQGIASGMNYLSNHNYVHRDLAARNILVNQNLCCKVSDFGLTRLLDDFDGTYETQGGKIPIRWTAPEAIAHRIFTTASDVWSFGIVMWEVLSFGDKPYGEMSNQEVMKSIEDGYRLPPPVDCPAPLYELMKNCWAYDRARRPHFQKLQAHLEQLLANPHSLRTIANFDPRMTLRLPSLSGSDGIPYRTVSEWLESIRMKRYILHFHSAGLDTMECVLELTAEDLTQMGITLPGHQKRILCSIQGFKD
# Outline: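 Cell-free kinase activity with recombinant protein, 1 hour after dosing; product separated by electrophoretic mobility shift, fluorescence read. Primary screen at 25 uM in duplicate; hits run as concentration-response up to 50 uM, relative to DMSO.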
# [7] = target: human LYN Proto-Oncogene, Src family Tyrosine Kinase (LynA), LYN (gene 4067) (UniProt P07948); assay: NVS_ENZ_hLynA: NovaScreen (NVS) Enzymatic Assay for human LYN Proto-Oncogene, Src family Tyrosine Kinase (LynA) (AID 2283173)
# human LYN Proto-Oncogene, Src family Tyrosine Kinase (LynA), LYN (gene 4067), sequence (P07948 whole entry, looked up): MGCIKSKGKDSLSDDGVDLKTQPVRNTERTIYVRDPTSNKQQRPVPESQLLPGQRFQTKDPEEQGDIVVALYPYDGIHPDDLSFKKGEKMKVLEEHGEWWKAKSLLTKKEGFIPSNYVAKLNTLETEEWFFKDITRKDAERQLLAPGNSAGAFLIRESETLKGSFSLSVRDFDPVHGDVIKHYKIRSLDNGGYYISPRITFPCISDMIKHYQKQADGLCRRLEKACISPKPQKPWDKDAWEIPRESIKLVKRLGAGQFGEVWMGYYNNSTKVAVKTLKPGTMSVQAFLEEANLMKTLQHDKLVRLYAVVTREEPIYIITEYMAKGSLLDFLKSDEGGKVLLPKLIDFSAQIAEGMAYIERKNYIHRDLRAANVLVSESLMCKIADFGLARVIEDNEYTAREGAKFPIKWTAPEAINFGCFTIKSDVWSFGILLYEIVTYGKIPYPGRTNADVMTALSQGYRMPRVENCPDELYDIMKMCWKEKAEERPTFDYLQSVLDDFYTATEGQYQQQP
# Outline: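 Recombinant kinase with fluorescent substrate; product separated from substrate by electrophoretic mobility shift and read 1 h after dosing. Duplicate screen at 25 uM, then concentration-response up to 50 uM; activity scored as signal loss against DMSO.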
# [8] = target: human Dual Specificity Protein Phosphatase 3 (DUSP3), DUSP3 (gene 1845) (UniProt P51452); assay: NVS_ENZ_hDUSP3: NovaScreen (NVS) Enzymatic Assay for human Dual Specificity Protein Phosphatase 3 (DUSP3) (AID 2283152);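 further: phosphatase activity of recombinant human DUSP3 on a fluorogenic substrate without cells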
# human Dual Specificity Protein Phosphatase 3 (DUSP3), DUSP3 (gene 1845), sequence (P51452 whole entry, looked up): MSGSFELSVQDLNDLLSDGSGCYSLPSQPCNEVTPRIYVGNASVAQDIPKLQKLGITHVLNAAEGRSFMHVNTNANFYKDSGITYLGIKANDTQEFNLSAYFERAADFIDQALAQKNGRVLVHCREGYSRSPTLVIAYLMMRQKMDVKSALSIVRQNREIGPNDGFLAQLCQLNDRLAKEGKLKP
# Outline: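 Cell-free fluorescence-intensity enzyme activity assay with recombinant protein and substrate; loss of signal fitted relative to DMSO baseline. Primary screen in duplicate at 25 uM, actives then run in concentration series; measured 0 h after dosing.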
# [9] = target: human c-Jun N-terminal Kinases (JNK2), MAPK9 (gene 5601) (UniProt P45984); assay: NVS_ENZ_hJNK2: NovaScreen (NVS) Enzymatic Assay for human c-Jun N-terminal Kinases (JNK2) (AID 2283171)
# human c-Jun N-terminal Kinases (JNK2), MAPK9 (gene 5601), sequence (P45984 whole entry, looked up): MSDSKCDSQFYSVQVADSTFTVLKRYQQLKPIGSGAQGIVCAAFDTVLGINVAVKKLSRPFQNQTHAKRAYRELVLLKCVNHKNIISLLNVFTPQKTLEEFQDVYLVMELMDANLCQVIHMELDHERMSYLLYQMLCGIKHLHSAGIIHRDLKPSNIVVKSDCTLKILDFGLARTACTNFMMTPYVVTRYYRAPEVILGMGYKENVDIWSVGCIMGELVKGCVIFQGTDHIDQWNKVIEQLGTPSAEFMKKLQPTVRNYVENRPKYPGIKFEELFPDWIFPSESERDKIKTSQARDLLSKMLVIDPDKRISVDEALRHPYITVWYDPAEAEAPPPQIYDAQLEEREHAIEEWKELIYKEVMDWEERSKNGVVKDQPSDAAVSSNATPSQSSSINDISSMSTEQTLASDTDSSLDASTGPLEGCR
# Outline: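 Chemicals first tested in duplicate at 25 uM, then in singleton concentration series up to 50 uM, against extracted JNK2 enzyme. Activity loss read by fluorescence with mobility-shift separation 1 h post-dose; DMSO baseline.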
# [10] = target: human Janus Kinase 2 (Jak2), JAK2 (gene 3717) (UniProt O60674); assay: NVS_ENZ_hJak2: NovaScreen (NVS) Enzymatic Assay for human Janus Kinase 2 (Jak2) (AID 2283169)
# Outline: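 Single-point duplicate screen at 25 uM, with hits run in concentration series to a 50 uM top dose. Substrate-product separation by mobility shift with fluorescence detection, 1 h post-dosing; DMSO baseline.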
# [11] = target: human Casein Kinase 1-delta (CK1D), CSNK1D (gene 1453) (UniProt P48730); assay: NVS_ENZ_hCK1D: NovaScreen (NVS) Enzymatic Assay for human Casein Kinase 1-delta (CK1D) (AID 2283148)
# human Casein Kinase 1-delta (CK1D), CSNK1D (gene 1453), sequence (P48730 whole entry, looked up): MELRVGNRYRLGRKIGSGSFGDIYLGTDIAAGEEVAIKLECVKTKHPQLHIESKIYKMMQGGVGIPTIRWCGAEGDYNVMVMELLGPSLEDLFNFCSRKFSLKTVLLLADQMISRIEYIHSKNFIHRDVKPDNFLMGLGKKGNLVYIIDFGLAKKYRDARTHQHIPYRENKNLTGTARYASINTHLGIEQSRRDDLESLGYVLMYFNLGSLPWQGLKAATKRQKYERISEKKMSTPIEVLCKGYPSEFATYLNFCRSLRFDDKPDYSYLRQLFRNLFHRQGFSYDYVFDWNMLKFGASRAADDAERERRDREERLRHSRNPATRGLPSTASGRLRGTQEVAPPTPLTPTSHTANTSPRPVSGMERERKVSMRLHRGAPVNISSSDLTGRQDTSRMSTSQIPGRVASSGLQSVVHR
# Outline: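 Recombinant human CK1-delta, cell-free; fluorescent substrate with electrophoretic mobility-shift separation of product, read 1 h after dosing. Single 25 uM duplicate screen, then concentration-response up to 50 uM; loss of signal vs DMSO.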
# [12] = target: human MET Proto-Oncogene, Receptor Tyrosine Kinase (MET), MET (gene 4233) (UniProt P08581); assay: NVS_ENZ_hMet: NovaScreen (NVS) Enzymatic Assay for human MET Proto-Oncogene, Receptor Tyrosine Kinase (MET) (AID 2283180)
# Outline: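 Hits from a 25 uM duplicate screen were retested in concentration series up to 50 uM. Enzyme activity was measured by fluorescence after electrophoretic separation of product from substrate, 1 h after compound addition, relative to DMSO.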
structure (smiles),measurement,setting,value
COP(=S)(OC)SCn1nnc2ccccc2c1=O,outcome,[1],inactive
same,outcome,[2],inactive
CC(C)(C)C(=O)C(Oc1ccc(Cl)cc1)n1cncn1 (stereo not drawn),outcome,[2],inactive
CCOP(=O)(OCC)Oc1nc(Cl)c(Cl)cc1Cl,AC50,[3],14.4 µM (active)
same,outcome,[4],inactive
same,AC50,[5],0.00463 µM (active)
N#Cc1c[nH]cc1-c1cccc2c1OC(F)(F)O2,outcome,[6],inactive
same,outcome,[7],inactive
CC(C)N1C(=O)N(c2ccccc2)CSC1=NC(C)(C)C,AC50,[8],2.96 µM (active)
Nc1c(Cl)c(Cl)nc(C(=O)O)c1Cl,outcome,[9],inactive
Nc1cnn(-c2ccccc2)c(=O)c1Cl,outcome,[10],inactive
CN/C(=N\[N+](=O)[O-])NCc1cnc(Cl)s1,outcome,[11],inactive
same,outcome,[4],inactive
same,AC50,[12],22.2 µM (active)
CCNP(=S)(OC)O/C(C)=C/C(=O)OC(C)C (stereo not drawn),outcome,[2],inactive
CCOC(=O)C(C)OC(=O)c1cc(Oc2ccc(C(F)(F)F)cc2Cl)ccc1[N+](=O)[O-] (stereo not drawn),outcome,[8],inactive
same,outcome,[3],inactive
same,outcome,[4],inactive
Cc1nc(N(C)C)nc(OC(=O)N(C)C)c1C,outcome,[4],inactive
same,AC50,[5],16.9 µM (active)
C=CCOC(=O)C(C)(C)OC(=O)c1cc(-n2c(=O)cc(C(F)(F)F)n(C)c2=O)ccc1Cl,outcome,[4],inactive
Nc1c(Cl)c(F)nc(OCC(=O)O)c1Cl,outcome,[4],inactive
Cc1c(COC(=O)[C@@H]2[C@H](/C=C(\Cl)C(F)(F)F)C2(C)C)cccc1-c1ccccc1,outcome,[3],inactive
same,outcome,[4],inactive
CC1(C)C(C=C(Cl)Cl)C1C(=O)OC(C#N)c1cccc(Oc2ccccc2)c1 (stereo not drawn),AC50,[8],3.06 µM (active)
same,outcome,[4],inactive
CC1(C)C(C(=O)OC(C#N)c2cccc(Oc3ccccc3)c2)C1(C)C (stereo not drawn),outcome,[3],inactive
same,outcome,[4],inactive
